Rab9 promoter act: qHTS Assay for Rab9 Promoter Activators; Huh7 Rab9 promoter-luciferase reporter, luminescence, 24 h; Potency, µM (top dose mostly 9.22 µM), without a hit: top-dose activation, negative = inhibition, hits mostly activators; 320,000 compounds, 2.8% hits; also: % of control where 0% means no effect; nearly all actives have a fitted effect of over 60% in size
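Luminescence from Amplite-detected luciferase (10 minutes, ambient) reports Rab9 promoter activation. Before that, stable Rab9-luciferase Huh7 cells (1500/well, reduced-serum OP-MEM I plus 10% FBS) were exposed to compound for 24 hours at 37C.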
SMN2 splice enh: qHTS Assay for Enhancers of SMN2 Splice Variant Expression; HEK293 SMN2-luciferase splicing reporter, luminescence, 30-36 h; Potency, µM (series often up to 46.1 µM), without a hit: at the top dose activity change, positive = activation, actives largely listed as activators; 210,000 compounds, 2.8% hits; also: % of control where 0% means no effect; nearly all actives have a fitted effect of over 55% in size
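qHTS luciferase splicing reporter: luminescence rises when SMN2 exon 7 is included in transfected HEK293 cells. Compound exposure lasted 30-36 h at 37C, with 4.5 mM final sodium butyrate as control, followed by a ONE-Glo read.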
ELG1 repair inh: qHTS screen for small molecules that inhibit ELG1-dependent DNA repair in human embryonic kidney (HEK293T) cells expressing luciferase-tagged ELG1 | 330,000 compounds, 2.3% hits | HEK293T ELG1-luciferase reporter, luminescence, 16 h; DNA damage induced by 5-fluorouridine | Potency, µM (doses to about 46.1 µM), inactives show at the highest dose activity change, negative = inhibition, most hits filed as inhibitors | AID 504467, 2011; also: % is scaled to controls: 0 for no effect and ±100 for the full control effect; nearly all actives have a fitted effect of over 55% in size
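In this reporter screen, reduction of luminescence relative to DMSO vehicle indicated activity. Compounds and 5-fluorouridine were added together to 2,000 cells per well, incubated for 16 hr at 37 °C, then developed with ONE-Glo.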
ELG1 genotox: qHTS screen for small molecules that induce genotoxicity in human embryonic kidney (HEK293T) cells expressing luciferase-tagged ELG1 | HEK293T ELG1-luciferase reporter, luminescence, 16 h | AID 504466, 2011 | 330,000 compounds, 1.3% hits | Potency, µM (doses to about 46 µM), for the others: at the highest dose activity change, positive = activation, actives largely listed as activators; also: % of control where 0% means no effect; nearly all actives have a fitted effect of over 60% in size
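HEK293T cells expressing luciferase-tagged ELG1 were exposed to compound or DMSO vehicle for 16 hr at 37 °C and 5% CO2. Luciferase activity was then measured with ONE-Glo after 30 min at room temperature.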
FLuc modulator: qHTS profiling assay for firefly luciferase inhibitor/activator using purifed enzyme and Km concentrations of substrates (counterscreen for miR-21 project) | Potency, µM (top dose mostly 57.5 µM), without a hit: at the highest dose activity change, negative = inhibition, hits mostly inhibitors | AID 588342, 2011 | Luciferin 4-monooxygenase (Photinus pyralis), P08659 | 360,000 compounds, 6.9% hits | purified FLuc, Km substrates, luminescence inhibition;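 also: plate controls were vehicle for no effect and reference inhibitor for full effect; nearly all actives have a fitted effect of over 55% in size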
Target sequence (P08659 whole entry, looked up): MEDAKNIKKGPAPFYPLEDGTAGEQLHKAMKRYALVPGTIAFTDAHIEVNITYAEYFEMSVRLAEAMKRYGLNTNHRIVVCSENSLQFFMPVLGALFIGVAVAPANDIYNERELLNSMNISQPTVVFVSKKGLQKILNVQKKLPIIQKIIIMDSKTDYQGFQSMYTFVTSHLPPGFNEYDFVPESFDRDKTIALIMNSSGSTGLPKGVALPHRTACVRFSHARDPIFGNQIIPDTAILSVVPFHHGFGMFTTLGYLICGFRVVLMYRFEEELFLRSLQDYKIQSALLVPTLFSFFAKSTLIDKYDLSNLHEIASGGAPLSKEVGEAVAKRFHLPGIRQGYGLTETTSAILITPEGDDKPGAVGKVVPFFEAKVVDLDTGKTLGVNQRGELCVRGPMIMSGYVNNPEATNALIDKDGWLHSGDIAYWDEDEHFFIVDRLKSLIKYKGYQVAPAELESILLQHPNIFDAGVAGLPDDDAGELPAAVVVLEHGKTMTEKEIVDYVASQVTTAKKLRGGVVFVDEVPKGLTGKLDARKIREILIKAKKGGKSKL
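Purified P. pyralis luciferase, 10 nM final, with Km-level 10 uM D-luciferin and 10 uM ATP in 50 mM Tris acetate pH 7.5, 10 mM Mg acetate, 0.01% Tween-20, 0.05% BSA; 6-point qHTS titration about 60 µM downward; luminescence read.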
NPC1 prom act: qHTS Assay for NPC1 Promoter Activators; Huh7 NPC1 promoter luciferase reporter, 24 h; Potency, µM (titrated, usually from 9.22 µM), without a hit: top-dose activation, most hits filed as activators; 320,000 compounds, 2.4% hits; AID 485313, 2010; also: % of control where 0% means no effect; nearly all actives have a fitted effect of over 60% in size
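Luminescence read-out of NPC1 promoter-driven luciferase in stably transfected Huh7 cells; compounds delivered in DMSO and left 24 h at 37C, 5% CO2, qHTS titration format.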
Active calls of the source: *; ? = inconclusive; / = no result given; [ ] = dose if it differs, or a comment. Only some compounds are listed: those with a hit (about 9.2% of all), similar ones and a draw of the others. Calls follow the shape of the dose curve; as a rule, active = well fitted curve in the direction sought with a large enough effect; inconclusive = small, poorly fitted or top-dose-only effect, or another doubt; inactive = no such curve, though single readings can be large; an effect the other way counts as inactive or inconclusive. Potency is read from the fitted curve at half-maximal effect.

SMILES	Rab9 promoter act	SMN2 splice enh	ELG1 repair inh	ELG1 genotox	FLuc modulator	NPC1 prom act
CCCc1cc(=O)[nH]c2nnc(SCC(=O)Nc3cccc(C)c3)n12	/	/	/	/	-2%	/
COc1cc2c(cc1NC(=O)c1cccnc1)oc1ccccc12	?	?	?	?	15µM*	?
Cc1cc(C)cc(NC(=O)C(=O)NCC(c2ccc3c(c2)OCO3)N2CCOCC2)c1 (stereo not drawn)	/	/	/	/	-3%	/
CCCC(=O)N=C1SC2CS(=O)(=O)CC2N1c1ccc(-c2nc3ccc(C)cc3s2)cc1 (stereo not drawn)	4µM*	/	?	21µM*	5.4µM*	3.5µM*
Cc1ccc(NC(=O)c2oc3ccc(S(=O)(=O)N4CCCCC4)cc3c2C)c(C)c1	/	/	/	/	1%	/
CC(=O)Nc1cccc(/C(C)=N/NC(=O)c2ccc(NS(=O)(=O)c3cccs3)cc2)c1	2%	/	1%	-4%	?	-2%
O=C(NCCc1ccccc1)Nc1ccc(Cl)cc1	3.2µM*	11µM*	?	?	6.7µM*	2.5µM*
O=C(Cc1cccs1)N/N=C/C(Cl)=C/c1ccccc1	3.5µM*	?	?	?	-10%	?
O=C1C(=Cc2ccco2)C(=O)c2ccccc21	1%	8%	?	2%	13µM*	8%
CCCC(=O)Nc1ccc2nc(SCC(=O)Nc3ccc(N4CCOCC4)c(Cl)c3)sc2c1	29%	-10%	?	-12%	3.8µM*	4µM*
O=C(COC(=O)c1ccc(O)cc1O)Nc1cc(-c2ccccc2)nn1-c1ccccc1	-10%	/	?	-4%	?	-1%
O=C(NNC(=O)c1cc2ccccc2o1)c1ccc(Cl)cc1	1%	/	6%	1%	2%	1%
Nc1ccccc1C(=O)NCc1ccc(F)cc1	-1%	1%	8%	3%	-1%	0%
COc1ccc(N(C)S(=O)(=O)c2cccc(C(=O)Nc3ccc(-n4cnnn4)cc3)c2)cc1	1%	-42%	18µM*	-13%	1%	-24%
O=C(O)c1cccc(N2C(=O)C3CC=CCC3C2=O)c1 (stereo not drawn)	-2%	-1%	-5%	1%	1%	-2%
COc1ccc(OCc2cc(C(=O)NCCN3CCCc4ccccc43)no2)c(Cl)c1	4%	/	?	-20%	24µM*	24%
CCCCOc1ccc(S(=O)(=O)N2CCN(c3ccccc3OCC)CC2)cc1	/	1%	/	/	5%	/
Cc1ccc(NC(=O)Cn2c(=O)n(Cc3nc(-c4ccccc4)no3)c(=O)c3cc4c(cc32)OCO4)cc1C	/	/	/	/	0%	/
COc1ccc(Cl)cc1NC(=S)N(Cc1ccc(C(=O)O)cc1)Cc1ccc(OC)c(OC)c1	-2%	-39%	0%	1%	?	2%
COc1ccc(OC)c(C2=NOC(C(=O)N3CCCc4ccccc43)C2)c1 (stereo not drawn)	-1%	25%	0%	9%	?	-3%
CCS(=O)(=O)c1ccc2oc(Nc3ccccc3C)nc2c1	3.5µM*	?	?	?	13µM*	3.5µM*
CCc1nnc(NC(=O)CSC(=S)N2CCOCC2)s1	9%	/	14%	-1%	4%	-4%
CNC(=O)COC(=O)c1cccnc1SC	-1%	-7%	7%	0%	1%	1%
O=C(Nc1ccccc1)N(O)c1ccc(Cl)cc1	3.5µM*	?	?	?	12µM*	?
CN1CCN(C(=O)c2cc3sc4ccccc4c3s2)CC1	0.71µM*	/	?	?	3µM*	0.63µM*
SMILES	Rab9 promoter act	SMN2 splice enh	ELG1 repair inh	ELG1 genotox	FLuc modulator	NPC1 prom act
COC(=O)c1ccccc1NC(=O)Cc1noc2ccc(C)cc12	/	/	/	/	-11%	/
CSc1nc2ccc(NC(=O)C3CCCO3)cc2s1 (stereo not drawn)	3.5µM*	13µM*	?	10µM*	12µM*	3.5µM*
CCCCC(=O)Nc1cccc(-c2cn3ccccc3n2)c1	22%	/	?	6%	12µM*	30%
COc1cc(OC)cc(C(=O)NNC(=O)c2nn(C)c(=O)c3ccccc23)c1	/	/	?	-4%	/	/
COc1cc(C(=O)NCC(c2ccco2)N2CCc3ccccc3C2)cc(OC)c1OC (stereo not drawn)	-3%	/	-23%	5%	2%	-1%
CCOc1ccc(NC(=O)c2ccc(CC)s2)c([N+](=O)[O-])c1	2.2µM*	/	?	?	-5%	?
CC(=C/c1ccccc1)/C=N/NC(=O)c1ccc2nc[nH]c2c1	20%	?	?	10%	5.4µM*	16%
FC(F)Sc1ccc(Nc2ncnc3nc[nH]c23)cc1	?	11µM*	?	18%	?	?
CCc1ccc(NC(=O)COC(=O)CC2CCCC2)cc1	/	/	7%	-3%	/	/
COc1ccc(Br)cc1-c1noc(-c2ccccc2F)n1	17%	6%	0%	13%	3%	?
COc1ccc(-c2nc3n(n2)C(c2ccc(OC)c(OC)c2)C(C(=O)Nc2cccnc2)=C(C)N3)cc1 (stereo not drawn)	/	/	/	/	-7%	/
COc1ccccc1/C=C/C(=O)Nc1nc(N)n(-c2ccccc2)n1	0%	/	?	-1%	19µM*	-2%
CC(=O)Nc1ccc(/C=N/N2C(C)CCCC2C)cc1 (stereo not drawn)	16%	-29%	16%	7%	1%	11%
